Screens from PubChem BioAssay.
mHTT CaM bind = mHTT-calmodulin interaction abrogation; P42858; AlphaScreen His-mHTT/GST-CaM binding, luminescence; inhibition, % at 15 µM; hit rate 3.6% among 190,000; AID 1671202;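 note: 0% = both proteins with DMSO and 100% = one protein alone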
Target sequence (P42858 whole entry, looked up, stated change not applied): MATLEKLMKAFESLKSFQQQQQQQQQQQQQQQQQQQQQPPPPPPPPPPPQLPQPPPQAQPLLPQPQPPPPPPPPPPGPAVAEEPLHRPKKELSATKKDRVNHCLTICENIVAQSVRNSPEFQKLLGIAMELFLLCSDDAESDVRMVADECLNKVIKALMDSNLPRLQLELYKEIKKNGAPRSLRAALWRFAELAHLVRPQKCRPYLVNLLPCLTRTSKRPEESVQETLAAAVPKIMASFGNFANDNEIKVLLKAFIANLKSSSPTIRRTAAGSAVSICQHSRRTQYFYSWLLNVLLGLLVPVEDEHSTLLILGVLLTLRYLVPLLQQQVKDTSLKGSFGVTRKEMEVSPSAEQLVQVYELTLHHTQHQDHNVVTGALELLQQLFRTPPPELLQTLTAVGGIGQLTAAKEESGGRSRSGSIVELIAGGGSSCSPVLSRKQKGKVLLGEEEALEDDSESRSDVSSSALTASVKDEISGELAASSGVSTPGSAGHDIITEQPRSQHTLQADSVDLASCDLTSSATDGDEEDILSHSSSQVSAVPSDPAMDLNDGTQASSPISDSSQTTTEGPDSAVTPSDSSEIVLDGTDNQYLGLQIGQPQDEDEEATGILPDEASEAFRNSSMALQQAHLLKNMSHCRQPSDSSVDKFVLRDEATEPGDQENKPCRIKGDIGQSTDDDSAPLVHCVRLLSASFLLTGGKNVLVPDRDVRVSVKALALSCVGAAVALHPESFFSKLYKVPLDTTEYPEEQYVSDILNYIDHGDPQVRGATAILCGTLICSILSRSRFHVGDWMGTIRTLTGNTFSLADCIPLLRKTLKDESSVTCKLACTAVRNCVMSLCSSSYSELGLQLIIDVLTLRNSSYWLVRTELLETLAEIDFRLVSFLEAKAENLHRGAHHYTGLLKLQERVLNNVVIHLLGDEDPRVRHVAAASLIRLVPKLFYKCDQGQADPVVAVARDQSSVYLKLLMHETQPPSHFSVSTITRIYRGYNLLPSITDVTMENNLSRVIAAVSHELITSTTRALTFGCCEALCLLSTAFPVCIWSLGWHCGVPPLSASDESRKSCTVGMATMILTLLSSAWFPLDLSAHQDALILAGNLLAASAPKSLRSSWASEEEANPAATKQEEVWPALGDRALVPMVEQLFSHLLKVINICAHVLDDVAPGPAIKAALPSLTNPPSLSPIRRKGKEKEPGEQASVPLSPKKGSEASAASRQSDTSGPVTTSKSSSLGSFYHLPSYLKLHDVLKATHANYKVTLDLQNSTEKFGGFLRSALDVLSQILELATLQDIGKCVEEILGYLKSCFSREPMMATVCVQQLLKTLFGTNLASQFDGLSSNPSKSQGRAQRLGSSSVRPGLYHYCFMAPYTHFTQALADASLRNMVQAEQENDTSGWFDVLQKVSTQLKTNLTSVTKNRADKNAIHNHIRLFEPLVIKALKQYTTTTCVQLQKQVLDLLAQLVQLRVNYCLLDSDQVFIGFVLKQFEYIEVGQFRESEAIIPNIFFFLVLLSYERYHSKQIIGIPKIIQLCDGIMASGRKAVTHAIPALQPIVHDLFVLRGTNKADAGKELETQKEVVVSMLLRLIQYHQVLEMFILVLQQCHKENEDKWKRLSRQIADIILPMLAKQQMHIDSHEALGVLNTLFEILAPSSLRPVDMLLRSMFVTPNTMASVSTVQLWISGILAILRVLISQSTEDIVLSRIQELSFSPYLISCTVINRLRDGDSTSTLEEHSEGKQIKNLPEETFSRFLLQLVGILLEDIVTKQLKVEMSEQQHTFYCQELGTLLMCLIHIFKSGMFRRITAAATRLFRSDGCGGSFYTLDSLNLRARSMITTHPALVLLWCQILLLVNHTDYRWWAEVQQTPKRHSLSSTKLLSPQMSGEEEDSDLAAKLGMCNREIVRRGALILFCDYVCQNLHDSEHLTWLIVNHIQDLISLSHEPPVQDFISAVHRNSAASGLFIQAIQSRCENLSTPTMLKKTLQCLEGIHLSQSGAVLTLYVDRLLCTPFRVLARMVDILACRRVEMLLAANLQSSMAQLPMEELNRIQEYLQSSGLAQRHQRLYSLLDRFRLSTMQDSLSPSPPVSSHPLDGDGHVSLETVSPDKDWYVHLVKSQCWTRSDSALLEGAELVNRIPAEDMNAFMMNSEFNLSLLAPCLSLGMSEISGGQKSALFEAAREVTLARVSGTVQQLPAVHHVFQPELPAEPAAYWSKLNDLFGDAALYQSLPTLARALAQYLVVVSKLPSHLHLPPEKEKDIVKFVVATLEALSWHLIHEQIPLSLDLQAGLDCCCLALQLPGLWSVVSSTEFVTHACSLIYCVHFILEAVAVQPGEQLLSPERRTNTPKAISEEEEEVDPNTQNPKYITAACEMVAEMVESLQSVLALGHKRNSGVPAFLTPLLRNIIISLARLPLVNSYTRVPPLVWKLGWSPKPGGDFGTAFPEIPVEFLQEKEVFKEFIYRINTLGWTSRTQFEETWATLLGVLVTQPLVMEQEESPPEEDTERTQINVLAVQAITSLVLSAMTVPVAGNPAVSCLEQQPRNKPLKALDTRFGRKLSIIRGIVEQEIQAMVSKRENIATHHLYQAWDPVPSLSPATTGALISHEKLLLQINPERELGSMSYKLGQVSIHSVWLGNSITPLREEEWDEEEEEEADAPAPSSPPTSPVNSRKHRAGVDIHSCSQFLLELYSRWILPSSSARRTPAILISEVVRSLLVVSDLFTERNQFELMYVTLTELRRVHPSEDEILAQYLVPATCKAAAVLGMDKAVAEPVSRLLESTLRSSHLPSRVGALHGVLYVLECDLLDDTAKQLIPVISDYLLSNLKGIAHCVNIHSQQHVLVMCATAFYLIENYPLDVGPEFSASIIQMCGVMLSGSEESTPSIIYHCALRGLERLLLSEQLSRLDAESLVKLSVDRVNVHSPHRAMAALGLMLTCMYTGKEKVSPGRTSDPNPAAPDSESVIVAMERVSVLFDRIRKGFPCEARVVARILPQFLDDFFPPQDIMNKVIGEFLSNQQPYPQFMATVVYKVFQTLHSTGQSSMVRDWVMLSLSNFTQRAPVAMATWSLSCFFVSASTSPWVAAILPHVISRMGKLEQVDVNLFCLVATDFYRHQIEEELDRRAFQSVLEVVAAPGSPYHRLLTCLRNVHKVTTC
Pf apPOL block = Pf-apPOL DNA polymerase inhibition | Recombinant Pf-apPOL, molecular beacon fluorescence, 1.5 h | inhibition, % at 10 µM | hit rate 0.25% among 210,000
* = called active by the depositor; · = no result shown. Most compounds without a hit are left out; they make up all but 3.6% or so of the library. Cut-off read from the data, not from the text of the source: active = inhibition above about 50%; inactive = the rest.

SMILES	mHTT CaM bind	Pf apPOL block
O=C(Nc1nnc(-c2ccsc2)o1)c1ccccn1	100*	-181
CCOc1ccc(NC(=O)C(C)Oc2ccccc2)cc1 (stereo not drawn)	-8	1
S=C(NCC1CCCO1)NN=Cc1cccnc1 (stereo not drawn)	·	3
COCCNC(=O)c1ccc(Oc2nccc(C)n2)cc1	-8	-3
CC1(C)CC(=O)C2=C(C1)N(c1ccc(Br)cc1)C(N)=C(C#N)C2c1cccs1 (stereo not drawn)	42	-3
O=C(NCc1ccccc1)c1nn2c(c1Br)NC(c1ccccc1)CC2C(F)(F)F (stereo not drawn)	7	-5
COc1cccc(NC(=O)Cn2c(-c3ccccc3F)nc3ccccc3c2=O)c1	4	-1
Cc1cc(NC(=O)C2CCc3nc(N4CCOCC4)ncc3C2)ccc1F (stereo not drawn)	0	-4
O=S(=O)(NC1CN(Cc2ccccc2)CC1c1cccnc1)c1ccccc1 (stereo not drawn)	12	0
CCN1CCN(Cc2c(O)ccc3c2OC(=Cc2c[nH]c4ccccc24)C3=O)CC1	54*	-6
O=c1[nH]c2ccccc2c([O-])c1-[n+]1ccccc1	5	·
CCCCC[C@H](C)N1C[C@@H](COCc2ccccc2)Oc2cc(N3CCC[C@H]3C(N)=O)ccc2S1(=O)=O	69*	-8
O=C(Cc1ccc([N+](=O)[O-])cc1)Nc1ccc(Nc2ccccc2)cc1	31	-6
O=C(/C=C/c1ccco1)c1ccc(NC(=O)c2ccco2)cc1	93*	-2
N#CC(=Cc1[nH]c2ccccc2c1O)C(N)=NC1CCCCC1	92*	0
COc1ccc(N2CC(c3nnc(NC(=O)Cc4ccc(F)cc4)o3)CC2=O)cc1 (stereo not drawn)	73*	-1
COc1ccc(-n2nc(C(=O)NCC(=O)O)c3ccccc3c2=O)c(OC)c1	2	-3
COc1ccc(C2CC(c3ccc(C)cc3)Nc3ncnn32)c(OC)c1OC (stereo not drawn)	24	-6
COc1ccc(C2CC(c3ccc(I)cc3)Nc3nnnn32)cc1OC (stereo not drawn)	34	-7
Cc1cccc(N=C2C(=O)Nc3ccc(Br)cc32)c1C	66*	0
O=C(NCCNc1ccc(Nc2ccccn2)nn1)c1ncccn1	100*	-1
COc1ccc(C(=O)N2CCc3nc4cc(-c5ccccc5)[nH]n4c(=O)c3C2)c(OC)n1	-3	-1
Cc1cc([N+](=O)[O-])ccc1NC(=O)c1ccc(OCc2ccccc2)cc1	-3	-10
Cc1ccc(N2CCN(C(=O)c3ccc(N4CCNC(c5ccccc5)C4)nc3)CC2)cc1 (stereo not drawn)	73*	2
Cc1ccc(O)c(NC(=O)c2nn3c(c2Cl)NC(c2cccs2)CC3C(F)(F)F)c1 (stereo not drawn)	55*	2
SMILES	mHTT CaM bind	Pf apPOL block
Cc1ccc(S(=O)(=O)N2CCC(=O)N([C@H](COCc3cccc(Cl)c3)Cc3ccccc3)CC2)cc1	20	-5
Cn1c(SCc2ccc3c(c2)OCO3)nc2ccccc2c1=O	-5	0
Cc1cccc(CNc2ccc3c(c2)OCO3)c1	100*	3
Cc1ccc(S(=O)(=O)N2CCC(c3cc4n(n3)CCCN(C)C4=O)CC2)cc1C	9	-5
CSc1ccccc1N1C(=O)C2CC(C)=C(C)CC2C1=O (stereo not drawn)	-7	-1
Cn1c(Cc2ccccc2)nnc1SCC(=O)Nc1cccc(Cl)c1	1	1
CN(CC(=O)N1CCCc2c1c(=O)oc1ccc(O)cc21)C1CCCCC1	-2	-6
Cn1c(=O)n(C)c2cc(N=Cc3ccc(Br)c([N+](=O)[O-])c3)ccc21	29	-5
O=C(Cc1nc(-c2ccccn2)n[nH]1)Nc1ccc(F)c(F)c1	86*	-14
CC(Cc1cccs1)NC(=O)CN1C(=O)CCC1=O (stereo not drawn)	-6	-4
COc1ccc(C2C(C(=O)Nc3ccccc3C(F)(F)F)c3ccccc3C(=O)N2C)cc1 (stereo not drawn)	7	-1
CCN1C(=O)C2(SCCN2C(=O)c2cccc(OC)c2)c2cc(F)ccc21 (stereo not drawn)	43	-1
O=C(Nc1ccc(F)cc1)c1cc([N+](=O)[O-])nn1Cc1ccccc1	3	-8
CCOCCCNC(=O)CN1C(=O)/C(=C/c2ccccc2C)Sc2ccccc21	15	74*
O=C(O)c1cnc2ccccc2c1	-1	2
O=C(NCCn1ccc2ccccc21)c1c(F)cccc1F	-2	0
Brc1ccc2c(c1)[C@@H]1C=CC[C@@H]1[C@H](c1ccncc1)N2	-4	·
CCC(NS(=O)(=O)c1ccc(C)cc1)C(=O)NCc1cccnc1 (stereo not drawn)	-4	3
CC(=O)c1ccc(NC(=O)CN2CCN(Cc3nc(C(C)(C)C)cs3)CC2)cc1	8	-2
COc1ccccc1-c1nc(C2CCN(C(=O)c3cccc(Cl)c3)CC2)no1	63*	13
Cc1ccc(Nc2nc(O)c(C3=c4cc(Br)ccc4=NC3=O)s2)cc1C	10	0
Cc1cc(C2CCCN2Cc2cc(Br)ccc2O)no1 (stereo not drawn)	62*	-6
Clc1ccccc1N1CCN(C/C=C/c2ccccc2)CC1	62*	-2
COCOCCn1cc(CN2CCS(=O)(=O)N(Cc3ccc(-c4ccccc4)cc3)C(C(C)C)C2=O)nn1 (stereo not drawn)	54*	-22
COc1ccc(N=C2C(=O)Nc3ccc(Cl)cc32)cc1	26	-4
SMILES	mHTT CaM bind	Pf apPOL block
Cc1ccc(-c2nc(C3CCN(S(=O)(=O)c4c(C)cc(C)cc4C)CC3)no2)cc1	-10	-6
O=C1CCCC2=C1C(c1ccc(Br)cc1)n1nc(-c3ccco3)nc1N2 (stereo not drawn)	84*	1
CCc1cc(-c2n[nH]c(C)c2-c2ccccc2)c(O)cc1O	69*	0
Cc1ccc(CNC(=O)C2(C)CCCN(C(=O)NCc3ccccc3)C2)cc1 (stereo not drawn)	-6	2
CC(=O)Nc1ccc(C(=O)NCc2cccc(F)c2)c(N2CCCCC2)c1	65*	1
Cc1cc(C)cc(OCC(=O)N2N=C(c3ccc(Cl)cc3)CC2(O)C(F)(F)F)c1 (stereo not drawn)	90*	-1
CN1CCN(S(=O)(=O)c2cc(Cl)ccc2Cl)CC1	-5	2
CCCC1(C)N=C(c2ccc3c(c2)OCO3)CC(c2ccccc2O)N1 (stereo not drawn)	84*	-8
O=c1c2ccccc2c(-c2ccccc2)nn1-c1cc(N2CCCC2)ccc1[N+](=O)[O-]	34	0
N#Cc1ccc(/C=C2/SC(=Nc3ccccc3Cl)NC2=O)cc1	35	2
COc1ccc(N2C(=O)CCC(C(=O)Nc3cc(OC)ccc3OC)C2c2ccc(F)cc2)cc1 (stereo not drawn)	38	-2
Cc1cccc(C(=O)N2CCc3cn(C)c4cccc(c34)C2)c1	19	-7
O=C(c1ccccc1)N1CCC(CCNS(=O)(=O)c2ccc(Cl)cc2)CC1	55*	5
